# Activity calls are given as the source filed them. The calls were made as follows: active = hit-call score of the fitted dose curve at least 0.9, where 1 is the maximum; inactive = score below 0.9.
# What was measured:
# Details in all cases: mRNA level, 48 h; actives raise or lower the signal
# [1] = read-out: Alpha-fetoprotein (AFP) gene, AFP (gene 174); assay: LTEA_HepaRG_AFP: Life Technologies and Expression Analysis (LTEA) Assay for Alpha-fetoprotein (AFP) gene using HepaRG (AID 2283472)
# How it was run: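 Human HepaRG cells plated 48 h, then switched to serum-free induction medium and exposed in duplicate for 48 h to 8-point half-log series from 100 uM in 0.5% DMSO. AFP mRNA by qRT-PCR, normalized to ACTB, GAPDH, POLR2A; bidirectional fit versus DMSO.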
# BCL2L11 (gene 10018) = assay: LTEA_HepaRG_BCL2L11: Life Technologies and Expression Analysis (LTEA) Assay for Bcl-2 (BCL2L11) gene using HepaRG (AID 2283473)
# How it was run: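 Human hepatic HepaRG cultures are treated 48 h with test chemicals (maximum 100 uM, 0.5% DMSO vehicle). Expression of BCL2L11 is measured by qRT-PCR against ACTB, GAPDH and POLR2A, with activity in either direction scored relative to vehicle.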
# [2] = read-out: Apolipoprotein A-V (APOA5) gene, APOA5 (gene 116519); assay: LTEA_HepaRG_APOA5: Life Technologies and Expression Analysis (LTEA) Assay for Apolipoprotein A-V (APOA5) gene using HepaRG (AID 2283474)
# How it was run: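 Concentration-response of APOA5 expression in HepaRG: eight half-log doses to 100 uM, 48 h, qRT-PCR normalized to ACTB/GAPDH/POLR2A, bidirectional fitting with 0.5% DMSO as baseline.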
# Caspase-3 (Homo sapiens) = Caspase-3 (Homo sapiens) (UniProt P42574); assay: LTEA_HepaRG_CASP3: Life Technologies and Expression Analysis (LTEA) Assay for cysteine-aspartic acid protease (CASP3) using HepaRG (AID 2283477)
# How it was run: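 Transcript-level assay: CASP3 mRNA in human HepaRG after 48 h treatment, eight half-log concentrations from 100 uM in 0.5% DMSO, quantified by qRT-PCR.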
# [3] = read-out: Cytochrome P450 (CYP1A2), CYP1A2 (gene 1544); assay: LTEA_HepaRG_CYP1A2: Life Technologies and Expression Analysis (LTEA) Assay for Cytochrome P450 (CYP1A2) using HepaRG (AID 2283479)
# How it was run: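 In duplicate wells, HepaRG cultures maintained in 0.5% DMSO were treated 48 h across an 8-point, half-log series topping at 100 uM; phenobarbital (1 mM) served as induction control. Expression was read by qRT-PCR.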
# [4] = read-out: cysteine-aspartic acid protease (CASP8), CASP8 (gene 841); assay: LTEA_HepaRG_CASP8: Life Technologies and Expression Analysis (LTEA) Assay for cysteine-aspartic acid protease (CASP8) using HepaRG (AID 2283480)
# How it was run: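 Differentiated human HepaRG cells, plated 48 h then switched to serum-free induction medium, were exposed in duplicate for 48 h to 8 half-log concentrations up to 100 uM in 0.5% DMSO. CASP8 mRNA was quantified by qRT-PCR, normalized to ACTB/GAPDH/POLR2A.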
# [5] = read-out: Cytochrome P450 2C19 (Homo sapiens) (UniProt P33261); assay: LTEA_HepaRG_CYP2C19: Life Technologies and Expression Analysis (LTEA) Assay for CYP2C19 using HepaRG (AID 2283482)
# How it was run: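 Endpoint: CYP2C19 mRNA change, bidirectional fit vs 0.5% DMSO. Cells: HepaRG, 48 h exposure, eight-point series topping at 100 uM. Quantitation: qRT-PCR normalized to ACTB, GAPDH, POLR2A.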
# CYP2C8 (gene 1558) = assay: LTEA_HepaRG_CYP2C8: Life Technologies and Expression Analysis (LTEA) Assay for CYP2C8 using HepaRG (AID 2283483)
# How it was run: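 Differentiated human HepaRG cells were exposed for 48 h in serum-free induction medium to eight half-log concentrations up to 100 uM in 0.5% DMSO, in duplicate. CYP2C8 mRNA was measured by TaqMan qRT-PCR, normalized to ACTB, GAPDH and POLR2A, and fitted bidirectionally against DMSO.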
# CYP2C9 (gene 1559) = assay: LTEA_HepaRG_CYP2C9: Life Technologies and Expression Analysis (LTEA) Assay for CYP2C9 using HepaRG (AID 2283484)
# How it was run: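 Differentiated human HepaRG cells were exposed 48 h in serum-free induction medium to eight half-log concentrations up to 100 uM in 0.5% DMSO. CYP2C9 mRNA was measured by qRT-PCR, normalized to ACTB, GAPDH and POLR2A, and fitted bidirectionally against DMSO.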
# CYP2E1 (gene 1571) = assay: LTEA_HepaRG_CYP2E1: Life Technologies and Expression Analysis (LTEA) Assay for CYP2E1 using HepaRG (AID 2283485)
# How it was run: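 HepaRG cells in serum-free induction medium exposed 48 h to test chemicals, 8 half-log concentrations up to 100 uM in 0.5% DMSO, duplicate. CYP2E1 mRNA by qRT-PCR, normalized to ACTB, GAPDH, POLR2A; bidirectional fit versus DMSO.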
# CYP4A11 (gene 1579) = assay: LTEA_HepaRG_CYP4A11: Life Technologies and Expression Analysis (LTEA) Assay for CYP4A11 using HepaRG (AID 2283486)
# How it was run: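 Human hepatic HepaRG cultures receive duplicate 48 h exposures across a concentration-response series topping at 100 uM. Expression changes in CYP4A11 are measured by qRT-PCR relative to DMSO controls.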
# [6] = read-out: Cytochrome P450 3A4 (Homo sapiens) (UniProt P08684); assay: LTEA_HepaRG_CYP3A4: Life Technologies and Expression Analysis (LTEA) Assay for CYP3A4 using HepaRG (AID 2283487)
# How it was run: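 HepaRG, 48 h exposure, 8-pt CRC from 100 uM (half-log), 0.5% DMSO, duplicates; serum-free induction medium. Readout: CYP3A4 mRNA, qRT-PCR, ACTB/GAPDH/POLR2A normalization. Bidirectional fit vs DMSO.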
# [7] = read-out: Pro-epidermal growth factor (Homo sapiens) (UniProt P01133); assay: LTEA_HepaRG_EGF: Life Technologies and Expression Analysis (LTEA) Assay for Epidermal growth factor (EGF) using HepaRG (AID 2283489)
# How it was run: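 Concentration-response mRNA assay: HepaRG cells dosed 48 h (max 100 uM, 0.5% DMSO), EGF measured by qRT-PCR and normalized to ACTB/GAPDH/POLR2A.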
# [8] = read-out: Ezrin (EZR), EZR (gene 7430); assay: LTEA_HepaRG_EZR: Life Technologies and Expression Analysis (LTEA) Assay for Ezrin (EZR) using HepaRG (AID 2283491)
# How it was run: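 Read-out is EZR transcript level by qRT-PCR, normalized to three housekeeping genes and fitted bidirectionally against the DMSO control. Human HepaRG cells received test chemicals for 48 h at eight half-log concentrations up to 100 uM in 0.5% DMSO.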
# [9] = read-out: Bcl-2 (BID) gene, BID (gene 637); assay: LTEA_HepaRG_BID: Life Technologies and Expression Analysis (LTEA) Assay for Bcl-2 (BID) gene using HepaRG (AID 2283476)
# How it was run: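 Differentiated HepaRG cells in serum-free induction medium were exposed in duplicate for 48 h to eight half-log concentrations up to 100 uM in 0.5% DMSO. BID mRNA was quantified by qRT-PCR, normalized to ACTB, GAPDH and POLR2A.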
# [10] = read-out: Cytochrome P450 (CYP24A1), CYP24A1 (gene 1591); assay: LTEA_HepaRG_CYP24A1: Life Technologies and Expression Analysis (LTEA) Assay for Cytochrome P450 (CYP24A1) using HepaRG (AID 2283478)
# How it was run: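 Gene expression of CYP24A1 by TaqMan qRT-PCR in HepaRG after 48 h treatment, highest concentration 100 uM; activity fitted in both directions relative to DMSO vehicle.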
# [11] = read-out: Early growth response protein 1 (EGR1) transcription factor, EGR1 (gene 1958); assay: LTEA_HepaRG_EGR1: Life Technologies and Expression Analysis (LTEA) Assay for Early growth response protein 1 (EGR1) transcription factor using HepaRG (AID 2283490)
# How it was run: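 Differentiated human HepaRG cells in serum-free induction medium were exposed in duplicate for 48 h to eight concentrations (top 100 uM, half-log steps) in 0.5% DMSO. EGR1 mRNA was quantified by qRT-PCR, normalized to ACTB, GAPDH and POLR2A, and fitted bidirectionally versus DMSO.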
# [12] = read-out: DNA damage-inducible transcript 3 (DDIT3), DDIT3 (gene 1649); assay: LTEA_HepaRG_DDIT3: Life Technologies and Expression Analysis (LTEA) Assay for DNA damage-inducible transcript 3 (DDIT3) using HepaRG (AID 2283488)
# How it was run: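 Differentiated human HepaRG cells in serum-free induction medium were exposed in duplicate for 48 h to 8 concentrations (top 100 uM, half-log steps, 0.5% DMSO). DDIT3 mRNA measured by TaqMan qRT-PCR, normalized to ACTB/GAPDH/POLR2A; bidirectional fit versus DMSO.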
# Chain of Caspase-3 (Homo sapiens) (P42574 whole entry, looked up): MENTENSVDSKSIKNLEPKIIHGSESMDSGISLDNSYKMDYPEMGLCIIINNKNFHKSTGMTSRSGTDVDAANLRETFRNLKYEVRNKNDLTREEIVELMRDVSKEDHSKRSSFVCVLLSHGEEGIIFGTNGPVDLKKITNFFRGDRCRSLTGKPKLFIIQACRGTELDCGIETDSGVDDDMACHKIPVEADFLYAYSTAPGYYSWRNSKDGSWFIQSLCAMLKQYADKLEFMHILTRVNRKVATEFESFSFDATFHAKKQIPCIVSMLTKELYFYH
# Chain of Cytochrome P450 2C19 (Homo sapiens) (P33261 whole entry, looked up): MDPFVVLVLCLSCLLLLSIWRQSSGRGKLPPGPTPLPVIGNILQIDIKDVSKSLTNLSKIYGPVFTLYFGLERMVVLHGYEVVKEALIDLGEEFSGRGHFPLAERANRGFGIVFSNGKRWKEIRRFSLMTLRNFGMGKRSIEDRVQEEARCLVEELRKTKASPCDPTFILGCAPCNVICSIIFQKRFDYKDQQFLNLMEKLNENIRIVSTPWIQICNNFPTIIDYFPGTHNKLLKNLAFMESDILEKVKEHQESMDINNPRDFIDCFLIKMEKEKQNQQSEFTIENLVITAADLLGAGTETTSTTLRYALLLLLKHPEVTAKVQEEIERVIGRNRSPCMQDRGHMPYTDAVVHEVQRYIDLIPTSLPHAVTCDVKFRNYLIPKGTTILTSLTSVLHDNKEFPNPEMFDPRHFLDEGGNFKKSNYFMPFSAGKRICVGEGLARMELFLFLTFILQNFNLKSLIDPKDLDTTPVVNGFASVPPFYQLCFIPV
# Chain of Cytochrome P450 3A4 (Homo sapiens) (P08684 whole entry, looked up): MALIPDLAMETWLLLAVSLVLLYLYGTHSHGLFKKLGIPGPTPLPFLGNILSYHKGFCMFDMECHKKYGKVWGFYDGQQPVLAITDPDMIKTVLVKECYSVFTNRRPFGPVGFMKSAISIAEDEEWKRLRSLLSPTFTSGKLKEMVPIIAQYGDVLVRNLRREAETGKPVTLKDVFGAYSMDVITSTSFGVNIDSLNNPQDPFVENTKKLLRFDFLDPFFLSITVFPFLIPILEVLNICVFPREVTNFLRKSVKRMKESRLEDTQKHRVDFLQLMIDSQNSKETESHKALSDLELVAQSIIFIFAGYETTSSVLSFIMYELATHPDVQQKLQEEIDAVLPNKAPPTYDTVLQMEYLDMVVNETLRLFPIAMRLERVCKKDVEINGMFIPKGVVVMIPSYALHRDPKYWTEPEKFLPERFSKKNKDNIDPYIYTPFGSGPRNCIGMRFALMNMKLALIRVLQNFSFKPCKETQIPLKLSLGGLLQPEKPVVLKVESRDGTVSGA
compound,measurement,setting,value
Cc1cc(N=Nc2ccccc2C)ccc1N,AC50,[1],4.69 µM (active)
same,AC50,BCL2L11 (gene 10018),3.13 µM (active)
same,AC50,[2],2.97 µM (active)
same,outcome,Caspase-3 (Homo sapiens),inactive
same,AC50,[3],31.4 µM (active)
same,outcome,[4],inactive
same,AC50,[5],4.72 µM (active)
same,AC50,CYP2C8 (gene 1558),5.98 µM (active)
same,AC50,CYP2C9 (gene 1559),4.8 µM (active)
same,AC50,CYP2E1 (gene 1571),12.8 µM (active)
same,AC50,CYP4A11 (gene 1579),4.52 µM (active)
same,AC50,[6],2.94 µM (active)
same,outcome,[7],inactive
same,outcome,[8],inactive
COP(=S)(OC)SCN1C(=O)c2ccccc2C1=O,outcome,[1],inactive
same,outcome,BCL2L11 (gene 10018),inactive
same,outcome,[2],inactive
same,outcome,[9],inactive
same,outcome,Caspase-3 (Homo sapiens),inactive
same,outcome,[10],inactive
same,AC50,[3],22.3 µM (active)
same,outcome,[4],inactive
same,outcome,[5],inactive
same,outcome,CYP2C8 (gene 1558),inactive
same,outcome,CYP2C9 (gene 1559),inactive
same,outcome,CYP2E1 (gene 1571),inactive
same,outcome,CYP4A11 (gene 1579),inactive
same,outcome,[6],inactive
same,outcome,[7],inactive
same,outcome,[8],inactive
ClC1=C(Cl)[C@]2(Cl)[C@H]3[C@H]([C@@H]4C=C[C@H]3C4)[C@@]1(Cl)C2(Cl)Cl,AC50,[1],50 µM (active)
same,outcome,BCL2L11 (gene 10018),inactive
same,outcome,[2],inactive
same,outcome,[9],inactive
same,outcome,Caspase-3 (Homo sapiens),inactive
same,outcome,[10],inactive
same,outcome,[3],inactive
same,outcome,[4],inactive
same,AC50,[5],3.63 µM (active)
same,AC50,CYP2C8 (gene 1558),1.45 µM (active)
same,outcome,CYP2C9 (gene 1559),inactive
same,AC50,CYP2E1 (gene 1571),23 µM (active)
same,AC50,CYP4A11 (gene 1579),29.6 µM (active)
same,AC50,[6],4.36 µM (active)
same,outcome,[7],inactive
same,outcome,[8],inactive
C[C@]12C=CC3=C4CCC(=O)C=C4CC[C@H]3[C@@H]1CC[C@@H]2O,AC50,[1],50 µM (active)
same,outcome,BCL2L11 (gene 10018),inactive
same,outcome,[2],inactive
same,outcome,[9],inactive
same,outcome,Caspase-3 (Homo sapiens),inactive
same,outcome,[3],inactive
same,outcome,[4],inactive
same,AC50,CYP2C9 (gene 1559),50 µM (active)
same,AC50,[6],0.458 µM (active)
same,outcome,[7],inactive
same,outcome,[8],inactive
COC(=O)c1ccccc1N,outcome,[1],inactive
same,outcome,BCL2L11 (gene 10018),inactive
same,outcome,[2],inactive
same,outcome,[9],inactive
same,outcome,Caspase-3 (Homo sapiens),inactive
same,outcome,[3],inactive
same,outcome,[4],inactive
same,outcome,[5],inactive
same,outcome,CYP2C8 (gene 1558),inactive
same,outcome,CYP2C9 (gene 1559),inactive
same,outcome,CYP2E1 (gene 1571),inactive
same,outcome,CYP4A11 (gene 1579),inactive
same,outcome,[6],inactive
same,outcome,[7],inactive
same,outcome,[11],inactive
same,outcome,[8],inactive
O=Cc1ccco1,outcome,[1],inactive
same,outcome,BCL2L11 (gene 10018),inactive
same,outcome,[2],inactive
same,outcome,[9],inactive
same,outcome,Caspase-3 (Homo sapiens),inactive
same,outcome,[10],inactive
same,outcome,[3],inactive
same,outcome,[4],inactive
same,outcome,CYP2C8 (gene 1558),inactive
same,outcome,CYP2C9 (gene 1559),inactive
same,outcome,CYP2E1 (gene 1571),inactive
same,outcome,CYP4A11 (gene 1579),inactive
same,outcome,[6],inactive
same,outcome,[12],inactive
same,outcome,[7],inactive
same,outcome,[11],inactive
same,outcome,[8],inactive

# — PubChem BioAssay (EPA / NIEHS)
